This passage reports binding signal results from article PMC7862700, “An all-to-all approach to the identification of sequence-specific readers for epigenetic DNA modifications on cytosine”.

Assay in all cases: DAPPL (digital affinity profiling via proximity ligation, sequencing); 10 mM Tris-HCl pH 7.5, 50 mM NaCl, 1 mM DTT, 4% glycerol, room temperature, 30 min; GST-TFs on glutathione beads, 16-mer random dsDNA library, 0.1% formaldehyde crosslink after washing; high values mean tight binding
The target in one experiment is T1, FEV (Homo sapiens, UniProt Q99581 1-238).
T1 sequence: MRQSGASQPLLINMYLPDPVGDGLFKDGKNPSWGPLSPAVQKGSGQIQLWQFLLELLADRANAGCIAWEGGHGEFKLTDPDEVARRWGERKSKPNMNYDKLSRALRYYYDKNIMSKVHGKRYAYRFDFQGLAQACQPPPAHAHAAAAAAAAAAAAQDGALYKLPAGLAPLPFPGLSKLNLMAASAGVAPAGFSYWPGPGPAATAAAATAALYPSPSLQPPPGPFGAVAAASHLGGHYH
Particulars: protein: recombinant; tags: N-terminal GST; dsDNA, one strand shown. The essentials: (§1)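 Binding signal is each hexamer's read frequency for a factor divided by its frequency in the tag-only sample. The factors were GST-fused human transcription factors from yeast, captured on glutathione beads, DNA-barcoded and pooled with that sample. Pools were incubated with 200 nmole of a random double-stranded 16-mer DNA library in Tris/NaCl/DTT/glycerol buffer at room temperature for 30 min, then washed, crosslinked with 0.1% formaldehyde, proximity-ligated with BsaI/T4 ligase (1 h, 37 °C), PCR-amplified and sequenced on an Illumina NextSeq500.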

A further experiment deals with ETV5 (Homo sapiens, UniProt P41161 1-510). The conditions noted are these: protein: recombinant; tags: N-terminal GST; dsDNA, one strand shown. Put shortly:
as §1

For the next experiment, the target named is HSF1 (Homo sapiens, UniProt Q00613 1-529). Particulars: protein: recombinant; tags: N-terminal GST; chain copies: 3; dsDNA, one strand shown. Put shortly: as §1
The target in a further experiment is T2, SPIC (Homo sapiens, UniProt Q8N5J4 1-248).
T2 sequence: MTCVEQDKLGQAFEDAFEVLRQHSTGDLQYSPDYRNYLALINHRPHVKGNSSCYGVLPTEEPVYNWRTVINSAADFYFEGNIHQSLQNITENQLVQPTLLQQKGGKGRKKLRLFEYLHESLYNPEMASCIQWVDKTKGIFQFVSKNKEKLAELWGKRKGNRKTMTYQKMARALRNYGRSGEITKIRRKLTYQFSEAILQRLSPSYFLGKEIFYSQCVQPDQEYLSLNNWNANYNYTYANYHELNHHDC
Particulars: protein: recombinant; tags: N-terminal GST; dsDNA, one strand shown. Put shortly: as §1

A further experiment deals with ELF4 (Homo sapiens, UniProt Q99607 1-663). The conditions noted are these: protein: recombinant; tags: N-terminal GST; dsDNA, one strand shown. Put shortly: as §1
The target of a further experiment is T3, ELK4 (Homo sapiens, UniProt P28324-2 1-405).
T3 sequence: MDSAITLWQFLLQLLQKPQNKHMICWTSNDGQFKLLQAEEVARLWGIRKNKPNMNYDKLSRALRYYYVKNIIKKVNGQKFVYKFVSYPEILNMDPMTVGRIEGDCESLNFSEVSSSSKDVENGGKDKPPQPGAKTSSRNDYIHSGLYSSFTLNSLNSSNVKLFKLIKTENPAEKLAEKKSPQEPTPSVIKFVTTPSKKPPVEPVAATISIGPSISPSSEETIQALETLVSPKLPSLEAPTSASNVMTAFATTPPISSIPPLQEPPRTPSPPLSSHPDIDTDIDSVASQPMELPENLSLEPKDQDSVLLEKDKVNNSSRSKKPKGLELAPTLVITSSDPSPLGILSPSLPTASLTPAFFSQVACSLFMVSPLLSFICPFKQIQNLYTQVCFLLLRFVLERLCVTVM
Particulars: protein: recombinant; tags: N-terminal GST; dsDNA, one strand shown. The essentials:
as §1

The target in another experiment is T4, ETV2 (Homo sapiens, UniProt O00321 1-342).
T4 sequence: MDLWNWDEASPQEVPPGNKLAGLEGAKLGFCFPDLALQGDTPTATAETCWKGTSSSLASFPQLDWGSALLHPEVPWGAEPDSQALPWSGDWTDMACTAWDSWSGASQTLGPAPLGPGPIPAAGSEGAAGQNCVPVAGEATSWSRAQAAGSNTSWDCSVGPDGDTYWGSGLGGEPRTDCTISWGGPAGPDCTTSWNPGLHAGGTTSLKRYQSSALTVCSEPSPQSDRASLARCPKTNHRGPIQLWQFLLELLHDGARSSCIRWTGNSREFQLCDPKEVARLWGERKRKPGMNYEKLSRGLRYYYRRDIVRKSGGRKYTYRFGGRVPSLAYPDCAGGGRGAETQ
Particulars: protein: recombinant; tags: N-terminal GST; dsDNA, one strand shown. The essentials:
as §1

The next experiment has as its target T5, ELF3 (Homo sapiens, UniProt P78545 1-371).
T5 sequence: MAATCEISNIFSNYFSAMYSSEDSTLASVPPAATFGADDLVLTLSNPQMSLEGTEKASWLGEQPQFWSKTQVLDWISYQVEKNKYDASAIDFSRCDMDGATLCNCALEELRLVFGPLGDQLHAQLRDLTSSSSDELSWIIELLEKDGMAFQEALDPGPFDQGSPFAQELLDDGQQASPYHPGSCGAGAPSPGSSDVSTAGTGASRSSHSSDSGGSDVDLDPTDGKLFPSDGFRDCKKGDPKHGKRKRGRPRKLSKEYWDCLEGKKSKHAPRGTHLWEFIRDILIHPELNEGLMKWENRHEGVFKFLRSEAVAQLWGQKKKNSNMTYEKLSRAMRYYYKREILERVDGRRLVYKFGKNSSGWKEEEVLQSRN
The conditions noted are these: protein: recombinant; tags: N-terminal GST; dsDNA, one strand shown. Put shortly: as §1

In another experiment the target is CRX (Homo sapiens, UniProt O43186 1-299). Particulars: protein: recombinant; tags: N-terminal GST; dsDNA, one strand shown. The essentials: as §1
The target of another experiment is ETV1 (Homo sapiens, UniProt P50549 1-477). Particulars: protein: recombinant; tags: N-terminal GST; dsDNA, one strand shown. The essentials:
as §1

The target in another experiment is T6, ERF (Homo sapiens, UniProt P50548 1-548).
T6 sequence: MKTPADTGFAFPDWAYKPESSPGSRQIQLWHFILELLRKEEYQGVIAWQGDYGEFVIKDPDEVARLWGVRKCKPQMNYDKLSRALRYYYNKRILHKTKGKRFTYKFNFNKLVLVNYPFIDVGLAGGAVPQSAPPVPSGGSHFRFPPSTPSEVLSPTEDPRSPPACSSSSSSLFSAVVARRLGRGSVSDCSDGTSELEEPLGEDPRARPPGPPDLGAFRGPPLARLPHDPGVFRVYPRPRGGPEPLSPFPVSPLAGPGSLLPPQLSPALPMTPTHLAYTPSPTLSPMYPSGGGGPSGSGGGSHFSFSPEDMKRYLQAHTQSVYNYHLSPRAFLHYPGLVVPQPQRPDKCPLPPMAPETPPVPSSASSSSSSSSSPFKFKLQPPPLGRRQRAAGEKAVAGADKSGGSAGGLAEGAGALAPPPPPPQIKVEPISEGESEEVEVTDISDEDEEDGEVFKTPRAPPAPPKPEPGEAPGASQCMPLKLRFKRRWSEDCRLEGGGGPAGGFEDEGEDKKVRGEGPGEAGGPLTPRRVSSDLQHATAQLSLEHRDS
Particulars: protein: recombinant; tags: N-terminal GST; dsDNA, one strand shown. The essentials: as §1

Another experiment concerns the target T7, ETV3L (Homo sapiens, UniProt Q6ZN32 1-361).
T7 sequence: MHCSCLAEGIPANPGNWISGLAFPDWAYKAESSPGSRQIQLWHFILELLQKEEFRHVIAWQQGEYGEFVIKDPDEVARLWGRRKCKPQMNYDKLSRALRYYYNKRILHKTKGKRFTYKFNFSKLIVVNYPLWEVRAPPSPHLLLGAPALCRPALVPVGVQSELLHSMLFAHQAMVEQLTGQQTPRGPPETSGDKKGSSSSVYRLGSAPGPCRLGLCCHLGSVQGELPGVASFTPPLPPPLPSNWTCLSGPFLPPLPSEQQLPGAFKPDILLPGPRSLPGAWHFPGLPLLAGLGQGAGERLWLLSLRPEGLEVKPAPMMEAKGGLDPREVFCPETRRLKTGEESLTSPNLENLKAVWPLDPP
The conditions noted are these: protein: recombinant; tags: N-terminal GST; dsDNA, one strand shown. Put shortly:
as §1

The next experiment has as its target T8, ETS2 (Homo sapiens, UniProt P15036 1-469).
T8 sequence: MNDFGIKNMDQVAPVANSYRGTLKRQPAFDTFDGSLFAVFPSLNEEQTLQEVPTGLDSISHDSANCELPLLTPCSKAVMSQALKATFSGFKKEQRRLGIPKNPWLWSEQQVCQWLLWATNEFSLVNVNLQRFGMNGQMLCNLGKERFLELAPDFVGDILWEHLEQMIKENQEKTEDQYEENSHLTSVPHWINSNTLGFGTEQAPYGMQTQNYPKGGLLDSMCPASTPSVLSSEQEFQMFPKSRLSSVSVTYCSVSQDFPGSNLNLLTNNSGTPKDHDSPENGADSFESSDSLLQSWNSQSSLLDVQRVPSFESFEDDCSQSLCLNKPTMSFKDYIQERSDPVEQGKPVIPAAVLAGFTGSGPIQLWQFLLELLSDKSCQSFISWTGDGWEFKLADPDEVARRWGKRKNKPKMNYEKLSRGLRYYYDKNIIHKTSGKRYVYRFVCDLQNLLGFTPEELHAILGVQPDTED
The conditions noted are these: protein: recombinant; tags: N-terminal GST; dsDNA, one strand shown. Put shortly: as §1

For a further experiment, the target named is T9, SPDEF (Homo sapiens, UniProt O95238 1-335).
T9 sequence: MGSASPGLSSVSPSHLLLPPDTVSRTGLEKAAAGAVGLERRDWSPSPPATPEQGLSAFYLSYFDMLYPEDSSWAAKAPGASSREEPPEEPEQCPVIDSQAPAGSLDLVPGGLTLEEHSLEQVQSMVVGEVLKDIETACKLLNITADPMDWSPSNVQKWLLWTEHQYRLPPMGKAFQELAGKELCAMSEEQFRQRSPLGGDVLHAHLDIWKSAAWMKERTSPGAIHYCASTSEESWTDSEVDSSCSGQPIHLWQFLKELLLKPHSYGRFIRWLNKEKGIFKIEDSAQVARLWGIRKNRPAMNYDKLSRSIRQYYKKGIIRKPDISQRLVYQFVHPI
Particulars: protein: recombinant; tags: N-terminal GST; dsDNA, one strand shown. The essentials:
as §1

In another experiment the target is T10, ETV7 (Homo sapiens, UniProt Q9Y603 1-341).
T10 sequence: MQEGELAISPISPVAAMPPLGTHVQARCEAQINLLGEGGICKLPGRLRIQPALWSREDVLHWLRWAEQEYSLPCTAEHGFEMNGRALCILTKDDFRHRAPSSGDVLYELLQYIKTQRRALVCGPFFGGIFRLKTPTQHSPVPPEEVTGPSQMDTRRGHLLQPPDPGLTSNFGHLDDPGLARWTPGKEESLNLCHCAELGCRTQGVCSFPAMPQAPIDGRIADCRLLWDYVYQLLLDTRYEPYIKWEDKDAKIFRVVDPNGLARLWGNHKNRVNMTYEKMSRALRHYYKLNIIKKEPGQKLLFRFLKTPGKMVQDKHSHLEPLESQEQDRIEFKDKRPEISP
Particulars: protein: recombinant; tags: N-terminal GST; dsDNA, one strand shown. The essentials:
as §1

The target of the next experiment is T11, ELF5 (Homo sapiens, UniProt Q9UKW6-2 1-255).
T11 sequence: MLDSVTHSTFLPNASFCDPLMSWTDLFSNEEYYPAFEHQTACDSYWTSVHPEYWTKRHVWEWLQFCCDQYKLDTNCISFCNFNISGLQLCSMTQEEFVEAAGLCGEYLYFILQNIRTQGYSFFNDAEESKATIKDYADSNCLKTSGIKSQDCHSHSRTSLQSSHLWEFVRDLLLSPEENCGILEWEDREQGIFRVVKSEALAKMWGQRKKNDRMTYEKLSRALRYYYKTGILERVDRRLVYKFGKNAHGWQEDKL
The conditions noted are these: protein: recombinant; tags: N-terminal GST; dsDNA, one strand shown. The essentials:
as §1

The next experiment has as its target T12, ETV3 (Homo sapiens, UniProt P41162-2 1-143).
T12 sequence: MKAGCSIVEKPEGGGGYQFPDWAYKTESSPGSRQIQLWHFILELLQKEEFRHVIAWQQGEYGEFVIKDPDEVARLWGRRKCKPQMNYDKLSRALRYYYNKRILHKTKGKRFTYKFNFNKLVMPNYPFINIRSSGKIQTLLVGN
Particulars: protein: recombinant; tags: N-terminal GST; dsDNA, one strand shown. Put shortly: as §1

Another experiment has as its target ETV6 (Homo sapiens, UniProt P41212 1-452). The conditions noted are these: protein: recombinant; tags: N-terminal GST; dsDNA, one strand shown. The essentials:
as §1

Chain of ETV6 (P41212 whole entry): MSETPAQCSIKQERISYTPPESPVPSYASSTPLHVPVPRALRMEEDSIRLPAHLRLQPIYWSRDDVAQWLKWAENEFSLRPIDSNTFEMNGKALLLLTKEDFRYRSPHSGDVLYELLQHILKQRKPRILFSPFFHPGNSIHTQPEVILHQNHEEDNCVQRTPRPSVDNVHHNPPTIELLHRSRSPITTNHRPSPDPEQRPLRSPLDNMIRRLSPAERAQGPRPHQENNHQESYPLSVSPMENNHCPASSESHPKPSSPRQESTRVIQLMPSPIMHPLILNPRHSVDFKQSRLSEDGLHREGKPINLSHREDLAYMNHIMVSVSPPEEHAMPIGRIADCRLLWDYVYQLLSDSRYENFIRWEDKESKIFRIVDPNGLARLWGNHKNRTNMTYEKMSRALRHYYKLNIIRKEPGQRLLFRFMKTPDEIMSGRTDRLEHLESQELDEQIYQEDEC
Chain of HSF1 (Q00613 whole entry): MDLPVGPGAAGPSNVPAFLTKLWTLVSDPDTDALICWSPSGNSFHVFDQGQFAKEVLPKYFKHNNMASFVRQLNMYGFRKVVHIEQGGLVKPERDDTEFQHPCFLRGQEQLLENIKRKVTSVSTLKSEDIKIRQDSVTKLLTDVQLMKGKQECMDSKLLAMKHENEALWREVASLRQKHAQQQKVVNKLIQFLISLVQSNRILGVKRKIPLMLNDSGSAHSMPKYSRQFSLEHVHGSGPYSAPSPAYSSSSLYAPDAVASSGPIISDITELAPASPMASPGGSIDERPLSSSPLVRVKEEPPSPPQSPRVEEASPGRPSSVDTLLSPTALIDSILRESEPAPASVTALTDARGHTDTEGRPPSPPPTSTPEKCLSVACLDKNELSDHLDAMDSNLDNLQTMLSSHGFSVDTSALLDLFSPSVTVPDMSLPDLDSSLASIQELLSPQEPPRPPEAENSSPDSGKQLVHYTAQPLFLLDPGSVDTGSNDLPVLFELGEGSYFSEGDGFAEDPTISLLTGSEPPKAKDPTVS
Chain of ELF4 (Q99607 whole entry): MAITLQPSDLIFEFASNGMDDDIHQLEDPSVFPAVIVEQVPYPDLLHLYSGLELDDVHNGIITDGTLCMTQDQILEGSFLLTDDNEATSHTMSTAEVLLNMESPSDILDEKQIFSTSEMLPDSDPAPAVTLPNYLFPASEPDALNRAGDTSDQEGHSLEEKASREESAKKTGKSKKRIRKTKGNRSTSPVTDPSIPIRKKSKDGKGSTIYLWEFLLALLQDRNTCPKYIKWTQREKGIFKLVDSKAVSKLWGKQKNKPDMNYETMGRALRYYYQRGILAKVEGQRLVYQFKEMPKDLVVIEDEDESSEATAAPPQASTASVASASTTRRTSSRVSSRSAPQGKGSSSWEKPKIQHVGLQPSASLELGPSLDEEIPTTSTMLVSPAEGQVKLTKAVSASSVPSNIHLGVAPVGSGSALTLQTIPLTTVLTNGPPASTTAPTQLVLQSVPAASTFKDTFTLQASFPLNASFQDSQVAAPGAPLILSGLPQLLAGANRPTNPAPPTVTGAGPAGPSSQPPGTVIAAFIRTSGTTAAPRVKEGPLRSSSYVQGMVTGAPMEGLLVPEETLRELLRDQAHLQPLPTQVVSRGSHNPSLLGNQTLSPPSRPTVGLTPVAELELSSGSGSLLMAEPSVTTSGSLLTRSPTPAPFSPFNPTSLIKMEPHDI
Chain of CRX (O43186 whole entry): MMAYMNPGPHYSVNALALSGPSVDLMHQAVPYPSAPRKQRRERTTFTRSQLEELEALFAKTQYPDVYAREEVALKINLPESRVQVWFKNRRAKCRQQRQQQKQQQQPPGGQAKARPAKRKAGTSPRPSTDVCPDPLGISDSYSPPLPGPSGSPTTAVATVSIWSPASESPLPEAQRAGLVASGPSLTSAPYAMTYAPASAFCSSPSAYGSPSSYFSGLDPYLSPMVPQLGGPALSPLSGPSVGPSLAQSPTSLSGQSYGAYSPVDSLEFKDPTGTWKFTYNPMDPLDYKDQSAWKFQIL
Chain of ETV1 (P50549 whole entry): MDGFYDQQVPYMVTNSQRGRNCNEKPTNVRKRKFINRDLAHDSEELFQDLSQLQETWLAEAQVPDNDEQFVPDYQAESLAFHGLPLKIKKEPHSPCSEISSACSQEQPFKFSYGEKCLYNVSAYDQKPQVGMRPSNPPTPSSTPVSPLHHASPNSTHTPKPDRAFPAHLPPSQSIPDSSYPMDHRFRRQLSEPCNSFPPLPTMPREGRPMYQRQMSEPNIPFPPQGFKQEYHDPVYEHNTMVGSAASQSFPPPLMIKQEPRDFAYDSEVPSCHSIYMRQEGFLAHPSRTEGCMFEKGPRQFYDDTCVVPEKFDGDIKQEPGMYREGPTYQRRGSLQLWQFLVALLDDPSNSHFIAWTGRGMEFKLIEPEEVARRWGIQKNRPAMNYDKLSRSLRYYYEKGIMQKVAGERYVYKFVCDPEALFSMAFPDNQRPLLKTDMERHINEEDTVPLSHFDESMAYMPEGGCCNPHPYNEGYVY
Chain of ETV5 (P41161 whole entry): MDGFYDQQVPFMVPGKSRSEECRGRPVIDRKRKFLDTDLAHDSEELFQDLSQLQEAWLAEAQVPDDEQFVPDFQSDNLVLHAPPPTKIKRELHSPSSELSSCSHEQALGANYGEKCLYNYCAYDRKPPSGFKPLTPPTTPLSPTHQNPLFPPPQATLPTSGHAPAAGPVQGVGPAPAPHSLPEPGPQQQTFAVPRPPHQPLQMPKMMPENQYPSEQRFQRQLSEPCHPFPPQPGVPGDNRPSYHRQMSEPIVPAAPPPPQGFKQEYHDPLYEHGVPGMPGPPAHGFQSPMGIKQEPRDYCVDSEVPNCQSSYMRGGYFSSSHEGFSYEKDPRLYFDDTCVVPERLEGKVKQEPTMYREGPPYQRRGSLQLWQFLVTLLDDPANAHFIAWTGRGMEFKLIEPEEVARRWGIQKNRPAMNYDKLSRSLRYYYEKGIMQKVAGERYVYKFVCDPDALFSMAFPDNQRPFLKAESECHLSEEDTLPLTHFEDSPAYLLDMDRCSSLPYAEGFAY

As to CTAATA, the binding signal is 1.16 fold enrichment (6-mer frequency, TF over GST control) with FEV; 1.21 fold enrichment (6-mer frequency, TF over GST control) with ETV5; 1.55 fold enrichment (6-mer frequency, TF over GST control) in the experiment with HSF1; 1.29 fold enrichment (6-mer frequency, TF over GST control) with SPIC; 1.18 fold enrichment (6-mer frequency, TF over GST control) with ELF4; 1.1 fold enrichment (6-mer frequency, TF over GST control) with ELK4. The binding signal in the experiment with ETV2 was 1.24 fold enrichment (6-mer frequency, TF over GST control); with ELF3 it was 1.16 fold enrichment (6-mer frequency, TF over GST control); with CRX it was 2.09 fold enrichment (6-mer frequency, TF over GST control); in the experiment with ETV1 it was 1.22 fold enrichment (6-mer frequency, TF over GST control); in the experiment with ERF it was 1.27 fold enrichment (6-mer frequency, TF over GST control); in the experiment with ETV3L it was 1.2 fold enrichment (6-mer frequency, TF over GST control). Moreover, the binding signal with ETS2 was 1.18 fold enrichment (6-mer frequency, TF over GST control); with SPDEF, 1.25 fold enrichment (6-mer frequency, TF over GST control); with ETV7, 1.24 fold enrichment (6-mer frequency, TF over GST control); with ELF5, 1.08 fold enrichment (6-mer frequency, TF over GST control); with ETV3, 1.06 fold enrichment (6-mer frequency, TF over GST control); in the experiment with ETV6, 1.13 fold enrichment (6-mer frequency, TF over GST control).
